TrxR1 substrate – qHTS Assay for Substrates of Mammalian Selenoprotein Thioredoxin Reductase 1 (TrxR1): qHTS. purified TrxR1 substrate turnover, NADPH consumption readout. Potency, µM (doses to about 114 µM), for the others: at the highest dose activity change, negative = substrate turnover. 0.01% of 390,000 active. AID 588456, 2011; further: on the % scale 0 is the no-effect control and ±100 the full control effect; nearly all actives have a fitted effect of over 50% in size
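Rat TrxR1, dispensed at 90 nM, was prereduced with 400 uM NADPH (final) for 5 min at ~22 deg C, then incubated with compound 15 min before 400 uM selenite. A first-read NADPH fluorescence drop versus no-compound background flagged substrates.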
A549 tox-1 – Nrf2 qHTS screen for inhibitors: counterscreen for cytotoxicity; Potency, µM (doses to about 46 µM), without a hit: at the top dose activity change, negative = cytotoxicity, most hits filed as inhibitors; 0.16% of 390,000 active; AID 504648, 2011; A549 ARE-Fluc cells, CellTiter-Fluor viability, 18-24 h; further: on the % scale 0 is the no-effect control and ±100 the full control effect
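A549 ARE-Fluc cells in 5% FBS OPTI-MEM, 5000 cells/well, rested 2 h then exposed to compounds in concentration-response for 18-24 h at 37 °C. Viability by CellTiter-Fluor fluorescence (Ex 405/Em 525) after 30 min; luciferase luminescence (BugLite, 15 min, RT) read afterwards.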
rTrxR1 inhibitor – qHTS Assay for Inhibitors of Mammalian Selenoprotein Thioredoxin Reductase 1 (TrxR1): qHTS. Thioredoxin reductase 1, cytoplasmic (Rattus norvegicus), O89049. recombinant rTrxR1, NADPH fluorescence consumption, selenite substrate. Potency, µM (doses to about 114 µM), inactives show top-dose activity change, negative = inhibition, most hits filed as inhibitors. 1% of 390,000 active; further: on the % scale 0 is the no-effect control and ±100 the full control effect; nearly all actives have a fitted effect of over 65% in size
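Rat TrxR1 (90 nM in the dispensed reagent) was pre-reduced with 400 uM NADPH for 5 min at room temperature, then incubated with compound for 15 min. After 400 uM selenite was added, NADPH fluorescence (Ex 340/Em 450 nm) was followed for 8 min.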
Nrf2 inh – Nrf2 qHTS screen for inhibitors; AID 504444, 2011; Potency, µM (titrated, usually from 46 µM), for the others: at the highest dose activity change, negative = inhibition, most hits filed as inhibitors; 2.1% of 360,000 active; A549 ARE-Fluc reporter, luciferase luminescence, 18-24 h; further: on the % scale 0 is the no-effect control and ±100 the full control effect; nearly all actives have a fitted effect of over 60% in size
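Quantitative HTS in A549 cells stably bearing an antioxidant response element-firefly luciferase construct. Inhibition of Nrf2-driven transcription was scored by luminescence after 18-24 h of compound exposure at 37 °C.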
Nrf2 activator – qHTS of Nrf2 Activators | AREc32 ARE-luciferase reporter (MCF7-derived line), luminescence, 24 h | Potency, µM (highest dose often 46.1 µM), for the others: top-dose activation, usual class: activators | 0.31% of 410,000 active | AID 624171, 2012; further: % of control where 0% means no effect; nearly all actives have a fitted effect of over 65% in size
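Cells of the AREc32 ARE-luciferase line are plated in OPTI-MEM containing 5% FBS and left overnight at 37 deg C. Compounds are pinned in, incubation continues 24 hr, and firefly luciferase signal is then measured.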
GALK inhibitor – qHTS Assay for Inhibitors of Human Galactokinase (GALK). P51570. Purified GALK, Kinase-Glo residual ATP luminescence. Potency, µM (titrated, usually from 57.5 µM), for the others: at the highest dose activity change, negative = inhibition, most hits filed as inhibitors. 0.007% of 270,000 active; further: on the % scale 0 is the no-effect control and ±100 the full control effect
Target sequence (P51570 whole entry, looked up): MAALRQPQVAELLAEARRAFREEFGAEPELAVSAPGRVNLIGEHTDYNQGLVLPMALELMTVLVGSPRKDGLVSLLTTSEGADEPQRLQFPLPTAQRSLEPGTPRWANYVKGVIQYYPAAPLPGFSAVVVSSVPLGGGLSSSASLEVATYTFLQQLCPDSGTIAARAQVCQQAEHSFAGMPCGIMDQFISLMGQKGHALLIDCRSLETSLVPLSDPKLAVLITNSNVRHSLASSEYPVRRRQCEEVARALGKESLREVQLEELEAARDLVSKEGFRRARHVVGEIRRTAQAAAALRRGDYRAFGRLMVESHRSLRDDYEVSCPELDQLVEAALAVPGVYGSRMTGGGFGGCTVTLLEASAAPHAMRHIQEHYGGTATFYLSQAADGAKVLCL
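Human GALK (5 nM) with 35 uM ATP and 100 uM galactose in 20 mM HEPES pH 8.0, 5 mM MgCl2, 60 mM NaCl, 1 mM DTT, 0.01% BSA. After 1 h at room temperature, leftover ATP was read by Kinase-Glo Plus luminescence.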
FLuc enzyme inh – Nrf2 qHTS screen for inhibitors: Purified Fluc Biochemical Counterscreen for Hit Validation. shares compounds with Nrf2 inh. purified firefly luciferase, luminescence inhibition. Potency, µM (titrated, usually from 57.5 µM), inactives show at the top dose activity change, negative = inhibition, actives largely listed as inhibitors. 4% of 1,400 active. AID 720522, 2013; further: on the % scale 0 is the no-effect control and ±100 the full control effect; nearly all actives have a fitted effect of over 65% in size
A549 tox-2 – Nrf2 qHTS screen for inhibitors: A549 ARE-Fluc Cytotoxicity Counterscreen for Hit Validation; shares compounds with Nrf2 inh; A549 ARE-Fluc cells, cytotoxicity counterscreen; Potency, µM (series often up to 46.1 µM), without a hit: at the highest dose activity change, negative = cytotoxicity, actives largely listed as inhibitors; 2% of 1,400 active; AID 720523, 2013;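 further: cells exposed to compounds for 18 to 24 hours; on the % scale 0 is the no-effect control and ±100 the full control effect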
Nrf2 ARE inh – Nrf2 qHTS screen for inhibitors: Nrf2 A549 ARE-Fluc Confirmation Assay for Hit Validation; shares compounds with Nrf2 inh; A549 ARE-firefly luciferase reporter, luminescence; Potency, µM (top dose mostly 46.1 µM), for the others: at the highest dose activity change, negative = inhibition, actives largely listed as inhibitors; 74% of 1,400 active; further: on the % scale 0 is the no-effect control and ±100 the full control effect; nearly all actives have a fitted effect of over 65% in size
Active calls of the source: *; ? = inconclusive; / = not tested or not shown; [ ] = dose if it differs, or a comment. In the library only some 3% were active in any assay of this set; here they are far more common. The call rests on the fitted dose curve; in most records, active means well fitted curve in the direction sought with a large enough effect; inconclusive means small, poorly fitted or top-dose-only effect, or another doubt; inactive means no such curve, though single readings can be large; an effect the other way counts as inactive or inconclusive. Potency means the concentration at half of the fitted maximal effect.

SMILES	TrxR1 substrate	A549 tox-1	rTrxR1 inhibitor	Nrf2 inh	Nrf2 activator	GALK inhibitor	FLuc enzyme inh	A549 tox-2	Nrf2 ARE inh
CCCCNS(=O)(=O)c1ccc(OCC(=O)N2CCN(Cc3ccc4c(c3)OCO4)CC2)cc1	3.4%	?	20.1%	4.61µM*	-0.5%	-9.9%	3.7%	-4.0%	?
CC1=NN(c2ccccc2)C(=O)/C1=C/c1c(O)[nH]c(=O)[nH]c1=O	-9.6%[57.1 µM]	-7.3%	-11.6%[57.1 µM]	1.4%	0.1%	-1.5%	/	/	/
CCCC1=Nc2cc(C(=O)NC3CCC(C)CC3)ccc2Sc2ccccc21 (stereo unspecified)	-6.8%	-6.6%	4.0%	6.4%	-0.6%	/	/	/	/
COC(=O)[C@]12OC[C@]34C([C@@H](O)[C@@H]1O)[C@]1(C)CC(=O)C(O)=C(C)[C@@H]1C[C@H]3OC(=O)[C@H](O)[C@@H]24 (stereo partly specified)	1.0%	?	-12.4%	1.3µM*	-2.8%	3.4%	-0.6%	?	1.46µM*
CC1(C)CC(=O)C2=C(C1)OC(N)=C([N+](=O)[O-])C2c1ccc(C#N)s1 (stereo unspecified)	2.1%[57.1 µM]	18.9%	10.2%[57.1 µM]	-2.4%	?	4.3%	/	/	/
COc1ccc(-c2nc(CSCC(=O)N3CCN(c4ccc(F)cc4)CC3)c(C)o2)cc1	4.9%	-8.0%	13.9%	3.26µM*	-0.3%	/	-12.2%	-24.0%	7.31µM*
Cc1ccc(-c2cc(-c3ccc(C)cc3)[n+](-c3ccc(C(=O)[O-])cc3)c(-c3ccc(C)cc3)c2)cc1	30.1%	3.2%	-4.5%	21.1%	-0.2%	/	/	/	/
C=CCn1c(O)c(C(C)=NCc2cc(OC)cc(OC)c2)c(=O)[nH]c1=O	-2.4%	0.0%	2.2%	7.31µM*	0.2%	0.8%	2.0%	-14.1%	14.6µM*
CCOc1ccc(-c2cn3c(n2)sc2cc(C(=O)N4CCCC(C)C4)ccc23)cc1 (stereo unspecified)	20.0%	0.1%	37.8%	9.6%	0.5%	/	/	/	/
CC(=O)OC1CC(OC2C(O)CC(OC3C(O)CC(OC4CCC5(C)C(CCC6C5CCC5(C)C(C7=CC(=O)OC7)C(O)CC65O)C4)OC3C)OC2C)OC(C)C1OC1OC(CO)C(O)C(O)C1O (stereo unspecified)	-4.1%[11.4 µM]	?	5.5%[11.4 µM]	0.326µM*	-2.5%	/	3.7%	?	0.291µM*
CCCN1CCC[C@@H]2Cc3n[nH]cc3C[C@H]21	/	/	6.5%	/	/	/	/	/	/
Cc1ccc(C(=O)Oc2cc(N)n(S(=O)(=O)c3ccc(F)cc3)n2)cc1	-8.6%[57.1 µM]	8.4%	-12.1%	1.84µM*	-2.0%	-3.8%	-16.6%	-7.2%	1.64µM*

Compound activity (PubChem BioAssay)
